Here are results for 40 molecules from PubChem BioAssay (NCI).

Each structure is given as a SMILES string. Compounds without any hit were thinned out: in the full panel of roughly 83,000, 20% have a hit.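 Treatment: one concentration, 48 hours, 96-well format. Scoring: percent growth, with anything below 10 considered active.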 Values without a mark were called inactive. Active and inactive are the calls of the source.

The test system of this experiment is HOP-92 NSCLC. The experiment can be described thus: NCI-60 one-dose screen, 48 h (100 = growth as untreated, 0 = no growth, -100 = all killed). The note with it: 10 µM. The method, then: Growth inhibition of the HOP-92 human Non-Small Cell Lung tumor cell line is measured as a screen for anti-cancer activity. Cells are grown in 96 well plates and exposed to the test compound for 48 hours. Compounds are tested at a single concentration, which is 10^-5 M for most compounds. The reported endpoint is percent growth (GI% or GIPRCNT), where numbers from 0 - 100% represent growth inhibition, and numbers from -100% - 0 represent cell death. For example, a value of 40 represents 60% growth inhibition. A value of 0 means no net growth occurred over the course of the experiment. A value of -40 indicates 40% of cells at the beginning of the experiment died by the end of the experiment. A value of -100 means all cells are dead at the end of the experiment.
NCI-60 Human Tumor Cell Lines Screen was performed using the standard one-dose NCI protocol, which is described in more detail at https://dtp.cancer.gov/discovery_development/nci-60/default.htm.
Compounds with GIPRCNT values below 10 were considered active. Activity score was based on GIPRCNT using the following formula: […]
Score is 0 for GIPRCNT values of 100 or above, 50 for GIPRCNT values of 0, and 100 for GIPRCNT values of -100.
On to `O=C(CCNNC(=O)c1ccncc1)NCc1ccccc1`, for which the growth was 97.8%.
With `N#CSc1cc(S(N)(=O)=O)ccc1N`, the growth is 135%.
Consider `O/N=C/c1ccc(O)cc1O`, for which the growth is 92%.
In the case of `O=C1C[C@H](c2ccccc2)[C@H](c2ccccc2)C1`, the growth is 70.9%.
In the case of `O=C(c1ccccc1)C1CCC1`, the growth was 86.6%.
As for `O=c1cc2oc3cc(O)c(O)cc3c(-c3ccccc3O)c-2cc1O`, the growth is 7.48% (active).
In the case of `NC(=O)c1ccc(N=C(N)N=C(N)N)cc1`, the growth is 83.2%.
As for `O=C(Nc1ccccc1)OCCc1ccccc1`, the figure is 82.5%; as for `O=S(=O)(O)c1ccc(Cl)c(Cl)c1`, 94.3%; as for `COc1cc(/C=C(\C#N)C(=O)c2ccccc2)ccc1OCc1ccccc1`, 95.7%.
For the molecule `O=C1OC(c2ccc(F)cc2)CC1CN1CCOCC1` (stereo not given), the growth was 94.5%.
As for `NC(=O)N/N=C\c1ccco1`, the figure is 102%; as for `O=C(Cc1nc2ccc([N+](=O)[O-])cc2nc1CC(=O)c1cccnc1)c1cccnc1`, 69.8%.
On to `O=C(O)c1cc([N+](=O)[O-])ccc1Cl`, for which the growth was 82.1%.
For the molecule `S=C1NCc2cncnc2N1`, the growth is 95.6%.
As for `CC1(C(N)=O)CCC(C(=O)O)C1(C)C` (stereo not given), the figure is 94.3%; as for `CCOc1ccc(Br)cc1/C=N\N=C\c1cc(Br)ccc1OCC`, 92.2%.
Regarding `CC1CC(O)CC(C)(C)C1` (stereo not given), the growth is 96.5%.
With `c1csc(-c2cc(-c3cc(-c4cccs4)[nH]n3)n[nH]2)c1` the figure was 93.6%; with `CCC(C)(O)c1ccc(C)cc1` (stereo not given), 103%.
On to `CC(=O)c1ccc(C(C)(C)C)cc1`, for which the growth is 80.6%.
With `O=C(NC1CCCCC1)OCc1c(COC(=O)NC2CCCCC2)c(-c2ccc(Cl)c(Cl)c2)n2c1CCC2`, the growth is -1.46% (active).
As for `CC(=O)OC(C(=O)O)c1ccccc1` (stereo not given), the figure is 80.4%; as for `O=C(O)C(c1ccccc1)C(O)c1ccccc1` (stereo not given), 93%; as for `NC(=S)CN1CCOCC1`, 91.9%.
With `CCOc1ccc(/C=C/C(=O)c2ccccc2)cc1`, the growth is 82.6%.
For `OCCN1CCOCC1`, the growth was 115%.
Regarding `O=[N+]([O-])c1ccc(N=Nc2ccccc2)cc1`, the growth was 94%.
With `COc1cc2c(cc1OC)[C@H](C(=O)O)[C@@H](c1ccc(OC(C)C)c(OC)c1)N(C)C2=O` the figure was 83.3%.
As to `Cc1cccc(CO)c1`, the growth is 102%.
On to `COc1ccc(-c2cc3c(nn2)-c2ccccc2C3=O)cc1`, for which the growth was 98.3%.
For `c1cc[n+](C2c3ccccc3C([n+]3ccccc3)c3ccccc32)cc1` (stereo not given), the growth was 20.6%.
For the molecule `Cc1cc(C)c(CC(=O)O)c(C)c1`, the growth is 90.5%.
Turning to `NCCCN`, the growth is 103%.
Turning to `O=C(O)CCCc1ccccc1`, the growth was 105%.
As for `COc1ccc2c(NCCCCCCCCNc3c4ccccc4nc4cc(OC)ccc34)c3ccccc3nc2c1`, the growth was -100% (active).
For the molecule `COCCCC/C(=N\OCCN)c1ccc(C(F)(F)F)cc1`, the growth is 63.2%.
As for `N/N=C(/Cc1ccccc1)NNC(N)=S`, the figure is 119%.
With `S=C(Nc1ccccc1)N1CCCCC1` the figure was 93.3%.
With `CC(=O)OCCC(C)CCC=C(C)C` (stereo not given) the figure was 98.8%.
